Assay [1] addresses Cellular tumor antigen p53 (Homo sapiens) (UniProt P04637). The experiment in a line: Primary qHTS for small molecule compounds that upregulate eGFP-tagged delta133p53alpha (in N-terminal) cells. (AID 2060322). Further: nearly all actives have a fitted effect of over 75% in size. Further: potency means the concentration at half of the fitted maximal effect.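 On activation: series mostly up to about 56 µM; 0% = DMSO vehicle and 100% = reference activator.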 The following applies: NCI-H358 eGFP-delta133p53alpha fluorescence, 24 h; activation: hits give high values. Summed up: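 NCI-H358 cells pre-induced 24 h with 10 ng/ml doxycycline to express N-terminal eGFP-delta133p53alpha, then dosed 24 h at 37C without doxycycline; fixed, Hoechst-stained, GFP intensity by laser scanning cytometry, normalized to DMSO (0%) and 57.5 uM 5-azacytidine (100%).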
A general note: Quantitative high-throughput screening tests each substance at several concentrations.

In assay [2] the target is Aldehyde dehydrogenase, mitochondrial (Homo sapiens) (UniProt P05091). The experiment in a line: qHTS for Inhibitors of the Aldehyde Dehydrogenase Family (ALDH2) Confirmatory screens (AID 2061303; active means well fitted inhibition curve with a large enough effect; title and protocol of this record describe different tests; further: nearly all actives have a fitted effect of over 45% in size; further: potency means the concentration at half of the fitted maximal effect).
A short description of assay [3]: qHTS for Inhibitors of the Aldehyde Dehydrogenase Family (ALDH1A2, ALDH1A3, ALDH2, ALDH3A1) (AID 2061307). Further: nearly all actives have a fitted effect of over 50% in size.
Assay [4] has as its target Aldehyde dehydrogenase, mitochondrial (Homo sapiens) (UniProt P05091). The experiment in a line: qHTS for Inhibitors of the Aldehyde Dehydrogenase Family (ALDH2) Primary screen (AID 2061308).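 Further: plate controls were vehicle for no effect and reference inhibitor for full effect; nearly all actives have a fitted effect of over 55% in size.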
For assay [5], the target named is Retinaldehyde dehydrogenase 3 (Homo sapiens) (UniProt P47895). The assay can be described thus: qHTS for Inhibitors of the Aldehyde Dehydrogenase Family (ALDH1A3) Confirmatory screens (AID 2061311). Further: nearly all actives have a fitted effect of over 60% in size.
For assay [6], the target named is Aldehyde dehydrogenase 1A1 (Homo sapiens) (UniProt P00352). The assay can be described thus: qHTS for Inhibitors of the Aldehyde Dehydrogenase Family (ALDH1A1) Confirmatory screens (AID 2061316). Further: nearly all actives have a fitted effect of over 65% in size. Further: potency means the concentration at half of the fitted maximal effect.
A short description of assay [7]: BET inhibitor-based combinations targeting novel dependencies in MECOM-rearranged (r) AML: SET-2 cell line (AID 2202231). Further: nearly all actives have a fitted effect of over 35% in size. Further: potency means the concentration at half of the fitted maximal effect.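 On viability: plate controls were DMSO treated cells for no effect and wells without cells for full effect.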 The following applies: SET-2 AML cells viability, CellTiter-Glo luminescence, 48 h; viability: hits give low values, concentration not given here. In short, it runs like this:
(§1)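 500 cells/well; 11-pt dose curve; 48 h, standard incubator; CellTiter-Glo luminescence after 15 min RT; DMSO/empty-well normalization; AUC plus Z-AUC (mean-centered within each line).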
On the technique in general: Cellular ATP, detected with luciferase, serves as a proxy for viable cell number.

Assay [8] in a line: BET inhibitor-based combinations targeting novel dependencies in MECOM-rearranged (r) AML: OCI-AML3 cell line (AID 2202232). Further: nearly all actives have a fitted effect of over 35% in size. Further: potency means the concentration at half of the fitted maximal effect. The following applies: Potency: OCI-AML3 viability. Summed up: as §1
The nature of assay [9]: BET inhibitor-based combinations targeting novel dependencies in MECOM-rearranged (r) AML: MV-4-11 cell line (AID 2202233). Further: potency means the concentration at half of the fitted maximal effect; nearly all actives have a fitted effect of over 45% in size. Summed up: (§2)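 Cells were plated at 500 per well and exposed to each drug across an 11-point dose range for 48 hr at standard incubator conditions. Viability was read by CellTiter-Glo luminescence, and activity was expressed as AUC and per-cell-line Z-transformed AUC.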

Assay [10] can be described thus: BET inhibitor-based combinations targeting novel dependencies in MECOM-rearranged (r) AML: HNT-34 cell line (AID 2202234). Further: nearly all actives have a fitted effect of over 35% in size. Further: potency means the concentration at half of the fitted maximal effect. Summed up:
as §2

Assay [11] is described as follows: BET inhibitor-based combinations targeting novel dependencies in MECOM-rearranged (r) AML: UCSD-AML1 cell line (AID 2202235). Further: nearly all actives have a fitted effect of over 40% in size. Further: potency means the concentration at half of the fitted maximal effect. Summed up: as §2
Assay [12] is described as follows: BET inhibitor-based combinations targeting novel dependencies in MECOM-rearranged (r) AML: AML-191 cell line (AID 2202236; further: potency means the concentration at half of the fitted maximal effect; nearly all actives have a fitted effect of over 35% in size). Summed up: as §1
A short description of assay [13]: BET inhibitor-based combinations targeting novel dependencies in MECOM-rearranged (r) AML: AML-194 cell line (AID 2202237; further: potency means the concentration at half of the fitted maximal effect; nearly all actives have a fitted effect of over 40% in size). Summed up:
as §1

Assay [14] addresses Retinaldehyde dehydrogenase 3 (Homo sapiens) (UniProt P47895). The assay can be described thus: qHTS for Inhibitors of the Aldehyde Dehydrogenase Family (ALDH1A3) Validation screen (AID 2061312). Further: nearly all actives have a fitted effect of over 45% in size. Further: potency means the concentration at half of the fitted maximal effect.
For assay [15], the target named is Retinal dehydrogenase 2 (Homo sapiens) (UniProt O94788). The experiment in a line: qHTS for Inhibitors of the Aldehyde Dehydrogenase Family (ALDH1A2) Confirmation screens (AID 2061314). Further: nearly all actives have a fitted effect of over 65% in size. Further: potency means the concentration at half of the fitted maximal effect.
Assay [16] concerns the target Retinaldehyde dehydrogenase 3 (Homo sapiens) (UniProt P47895). The experiment in a line: qHTS for Inhibitors of the Aldehyde Dehydrogenase Family (ALDH1A3) Primary screen (AID 2061315).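 Further: plate controls were DMSO vehicle for no effect and reference inhibitor for full effect.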

The structures appear in SMILES notation. “And” between values parts separate entries of the source, which are not always exact repeats. Equal values may be shown once. Records with an inconclusive call do not appear. A number with no mark means an inactive call. The source made the active and inactive calls. Unless noted, the call rests on the fitted dose curve; in most records, active means well fitted curve in the direction sought with a large enough effect; inconclusive means small, poorly fitted or top-dose-only effect, or another doubt; inactive means no such curve, though single readings can be large; an effect the other way counts as inactive or inconclusive.

In general, viability refers to a per cent measure of how many cells are alive, often set against a control.

Cellular tumor antigen p53 (Homo sapiens), sequence (P04637 whole entry, looked up): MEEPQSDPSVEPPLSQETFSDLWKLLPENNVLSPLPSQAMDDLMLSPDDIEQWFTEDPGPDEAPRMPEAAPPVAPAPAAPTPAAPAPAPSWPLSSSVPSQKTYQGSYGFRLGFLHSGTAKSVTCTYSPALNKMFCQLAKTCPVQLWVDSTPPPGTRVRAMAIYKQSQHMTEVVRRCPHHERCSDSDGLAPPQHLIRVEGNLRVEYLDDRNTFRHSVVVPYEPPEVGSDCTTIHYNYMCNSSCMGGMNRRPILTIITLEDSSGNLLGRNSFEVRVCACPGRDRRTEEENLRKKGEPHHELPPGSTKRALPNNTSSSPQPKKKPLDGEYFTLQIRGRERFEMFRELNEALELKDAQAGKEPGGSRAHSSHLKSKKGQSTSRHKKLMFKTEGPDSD

As for `O=C(CCCCCCNC(=O)c1cnc(N(c2ccccc2)c2ccccc2)nc1)NO`, the activation in [1] is 7.34%. The Potency result in [2], in assay [3], in [4], in [5] and in assay [6] was “inactive” throughout. The Potency in assay [7] is 6.61 µM (active); in [8], 5.9 µM (active); in assay [9], 2.35 µM (active); in assay [10], 7.42 µM (active); in [11], 7.42 µM (active); in [12], 7.42 µM (active). Also, the Potency in assay [13] was 9.34 µM (active).
For the compound `CCOc1ccc(Nc2nc(-c3c(C)nc4ccccn34)cs2)cc1`, the activation in assay [1] is -3.9% and 0%. Further, the Potency was 15.8 µM (active) in assay [2]; 7.94 µM (active) in assay [3]; 0.132 µM (active) in assay [7]; 0.0833 µM (active) in [8]; 0.105 µM (active) in assay [9]; 0.0934 µM (active) in [11]. The Potency in assay [12] was 0.0833 µM (active); in assay [13] it was 0.332 µM (active). The Potency result in [4], in assay [14], in assay [15] and in assay [16] was “inactive” each time.
Consider `COc1cc(NC(=O)c2ccccn2)ccc1Cl`, for which the activation in [1] was -5.25%. For the same compound, the Potency result in assay [2], in [3], in assay [4], in [15], in assay [16] and in assay [6] was “inactive” each time.
As to `CSC(=O)OCC1=C[C@@H]2OC(=O)C3=CO[C@@H](O[C@@H]4O[C@H](CO)[C@@H](O)[C@H](O)[C@H]4O)[C@H]1[C@@H]32`, in assay [1], the activation was -22.1%. The Potency result in assay [2], in [3], in assay [4], in assay [15] and in assay [6] was “inactive” each time.
As for `CC1(C)CC(=O)c2c(C(F)(F)F)nn(-c3ccc(C(N)=O)c(NC4CCC(OC(=O)CN)CC4)c3)c2C1` (configuration not stated), the activation in assay [1] is 38.8% and -1.67%. Also, the Potency entry in assay [2], in [3], in [4], in [16] and in [6] was “inactive” in each case. For the same compound, the Potency is 0.209 µM (active) in assay [8], 0.059 µM (active) in assay [9], 0.209 µM (active) in assay [10] and 0.186 µM (active) in [11].
Take `CC(C)C[C@H](NC(=O)[C@@H](NC(=O)c1cccc(-c2ccccc2)n1)[C@@H](C)O)B(O)O`: the Potency in assay [1] is 385 nM (active) and 16.9 µM (active); in [14], 10 µM (active); in [7], 0.0723 µM (active); in [8], 0.0407 µM (active); in assay [9], 0.0512 µM (active); in assay [10] it was 0.0645 µM (active). Moreover, the figures for the Potency in [11], in assay [12] and in [13] were 0.0723 µM (active), 0.0811 µM (active) and 0.091 µM (active), respectively. Further, the Potency entry in assay [2], in assay [3], in [5], in assay [15], in assay [16] and in assay [6] was “inactive” in each case.
With `CCC[C@H](N[C@@H](C)C(=O)N1[C@H](C(=O)O)C[C@@H]2CCCC[C@@H]21)C(=O)O`, the activation in assay [1] is -7.64%. The Potency entry in [2], in [3], in [4], in assay [15], in assay [16] and in assay [6] was “inactive” throughout.
`CC1CCC23COC(=O)C2=CC(O)CC3C1(C)CCC1=CC(O)OC1=O` (configuration not stated): in assay [1], the activation is -3.82%. The Potency entry in assay [2], in assay [3], in assay [4], in assay [15] and in assay [16] was “inactive” in each case.
Consider `COc1cc(/C=C/C(=O)OCC2OC(OC3(CO)OC(CO)C(O)C3O)C(O)C(O)C2O)ccc1O` (configuration not stated), for which the activation in [1] is 10.7%. The Potency result in assay [2], in [3], in assay [4] and in assay [6] was “inactive” each time.
As for `COc1ccc(NC(=O)c2ccc(-c3ccc(C(=N)N)cc3C)cc2)cc1N1CCN(C)CC1`, the activation in assay [1] was 8.11%. For the same compound, the Potency entry in assay [2], in [3] and in [4] was “inactive” each time. Further, in [6], the Potency was 12.7 µM (active).
For the compound `COc1cc(/C=C/C(=O)O[C@H]2[C@H](OC(=O)/C=C/c3cc(OC)c(O)c(OC)c3)O[C@H](CO[C@@H]3O[C@H](CO)[C@@H](O)[C@H](O)[C@H]3O)[C@@H](O)[C@@H]2O)ccc1O`, the activation in assay [1] was -3.57%. Besides, the Potency result in [2], in assay [3], in [4], in [15] and in assay [6] was “inactive” each time.
Regarding `COc1cccc2cc(-c3nc(C4CCC(C(=O)O)CC4)n4ncnc(N)c34)[nH]c12` (configuration not stated), the activation in assay [1] was 12.5% and 16.7%. Moreover, the Potency entry in assay [2], in assay [4] and in [16] was “inactive” each time. In addition, the results for the Potency in [3] and in assay [8] were 3.57 µM (active) and 1.66 µM (active), respectively.
With `CC1(COc2ccc3c(c2)ncn3-c2ccc3cccc(N4CCC(N)CC4)c3n2)COC1`, the Potency in assay [1] is 21.3 µM (active); in assay [15] it was 14.2 µM (active); in [7], 13.2 µM (active); in assay [8], 7.42 µM (active); in assay [9], 0.0332 µM (active); in [10], 5.9 µM (active). Besides, the Potency in assay [11] is 4.17 µM (active); in assay [12], 2.09 µM (active); in assay [13], 2.35 µM (active). Also, the Potency result in [2], in assay [3], in assay [4], in [16] and in assay [6] was “inactive” each time.
On to `Cc1ccc(-c2c(C(=O)CCl)n(CCCO)c3ncnc(N)c23)cc1`, for which the Potency in assay [1] is 12 µM (active). Besides, the Potency result in assay [2], in [3], in assay [4], in assay [16] and in assay [6] was “inactive” each time.
For the compound `CN(C)C(=O)Nc1cccc(-c2ccc(N(C)C)cc2)c1`, the activation in assay [1] is -14.8%. In addition, the Potency result in assay [2], in assay [3], in assay [4] and in assay [6] was “inactive” each time.
In the case of `CC(=O)OCC(=O)[C@@]1(O)[C@H](C)C[C@H]2[C@@H]3C=C(C)C4=Cc5c(cnn5-c5ccccc5)C[C@]4(C)[C@@H]3[C@@H](O)C[C@@]21C`, the activation in assay [1] is 2.08%. Moreover, the Potency result in assay [2], in assay [3], in assay [4], in assay [15], in assay [16] and in [6] was “inactive” each time. The Potency entry in [8], in [10] and in assay [11] was “inactive” each time. Besides, the viability in assay [7] was 96.5%.
As for `CNC(=O)c1cc(Oc2ccc(NC(=O)c3cccc(C(F)(F)F)c3)cc2)ccn1`, the activation in assay [1] is 8.04%. Besides, the Potency result in assay [2], in assay [4], in assay [15], in [16] and in [6] was “inactive” throughout. For the same compound, in assay [3], the Potency was 6.34 µM (active).

The record behind these values is PubChem BioAssay (NCATS).
